Test results taken from PubChem BioAssay AID1159580 (chemical genetic matrix, 2015).
The campaign covered roughly 5,500 compounds. About 2,000 (36%) were called active. About 18% were inconclusive and are not listed. No stated cut-off is given here; in the data, active means normalized growth mostly below about 0.91 (no sharp cut-off); inconclusive means no clear call, values can overlap the other calls; inactive means mostly above about 0.92. The list shows a part of the results.

Test: chemical genetic growth profiling, strain panel (AID 1159580);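 further: tested at 20 µM; growth read once vehicle control cultures reached saturation at 30 °C; 1 = growth at the plate median or of vehicle wells; lower values mean less growth of the strain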
Settings: S. cerevisiae deletion strains, growth OD
[1] = locus YAL021C, strain ccr4, hits give low values
[2] = locus YAL026C, strain drs2, hits give low values
[3] = locus YAL030W, strain snc1, hits give low values
[4] = locus YBL061C, strain skt5, hits give low values
[5] = locus YBR009C, strain hhf1, hits give low values
[6] = locus YBR023C, strain chs3, hits give low values
[7] = locus YBR171W, strain sec66, hits give low values
[8] = locus YBR231C, strain swc5, hits give low values
[9] = locus YBR279W, strain paf1, hits give low values
[10] = locus YCL011C, strain gbp2, hits give low values
[11] = locus YCL016C, strain dcc1, hits give low values
[12] = locus YCL061C, strain MRC1, hits give low values
[13] = locus YCL069W, strain vba3, hits give low values
[14] = locus YCR088W, strain abp1, hits give low values
[15] = locus YDL005C, strain med2, hits give low values
[16] = locus YDL040C, strain nat1, hits give low values
[17] = locus YDR001C, strain nth1, hits give low values
[18] = locus YDR069C, strain doa4, hits give low values
[19] = locus YDR137W, strain rgp1, hits give low values
[20] = locus YDR159W, strain sac3, hits give low values
[21] = locus YDR297W, strain sur2, hits give low values
[22] = locus YDR334W, strain swr1, hits give low values
[23] = locus YDR335W, strain msn5, hits give low values
[24] = locus YDR392W, strain spt3, hits give low values
[25] = locus YEL003W, strain gim4, hits give low values
[26] = locus YEL037C, strain rad23, hits give low values
[27] = locus YEL061C, strain CIN8 (second series), hits give low values
[28] = locus YER015W, strain faa2, hits give low values
[29] = locus YER016W, strain bim1, hits give low values
[30] = locus YER111C, strain swi4, hits give low values
[31] = locus YER155C, strain BEM2 (second series), hits give low values
[32] = locus YFR010W, strain ubp6, hits give low values
[33] = locus YGL167C, strain pmr1, hits give low values
[34] = locus YGL173C, strain kem1, hits give low values
[35] = locus YGL227W, strain vid30, hits give low values
[36] = locus YGL240W, strain doc1, hits give low values
[37] = locus YGL253W, strain hxk2, hits give low values
[38] = locus YHR013C, strain ard1, hits give low values
[39] = locus YHR027C, strain rpn1, hits give low values
[40] = locus YHR142W, strain chs7, hits give low values
[41] = locus YJL092W, strain hpr5, hits give low values
[42] = locus YJL095W, strain BCK1 (second series), hits give low values
[43] = locus YJL115W, strain asf1, hits give low values
[44] = locus YJL129C, strain trk1, hits give low values
[45] = locus YJL154C, strain vps35, hits give low values
[46] = locus YJL164C, strain tpk1, hits give low values
[47] = locus YJL166W, strain qcr8, hits give low values
[48] = locus YJL187C, strain SWE1, hits give low values
[49] = locus YKL160W, strain elf1, hits give low values
[50] = locus YKR026C, strain gcn3, hits give low values
[51] = locus YKR091W, strain srl3, hits give low values
[52] = locus YLL001W, strain dnm1, hits give low values
[53] = locus YLL026W, hits give low values
[54] = locus YLL041C, strain sdh2, hits give low values
[55] = locus YLR027C, strain aat2, hits give low values
[56] = locus YLR221C, strain rsa3, hits give low values
[57] = locus YLR258W, strain gsy2, hits give low values
[58] = locus YLR262C, strain YPT6 (second series), hits give low values
[59] = locus YLR320W, strain mms22, hits give low values
[60] = locus YLR342W, strain FKS1, hits give low values
[61] = locus YLR357W, strain rsc2, hits give low values
[62] = locus YLR370C, strain arc18, hits give low values
[63] = locus YLR384C, strain iki3, hits give low values
[64] = locus YML120C, strain ndi1, hits give low values
[65] = locus YMR125W, strain sto1, hits give low values
[66] = locus YMR129W, hits give low values
[67] = locus YMR205C, strain PFK2, hits give low values
[68] = locus YMR231W, strain pep5, hits give low values
[69] = locus YNL071W, strain lat1, hits give low values
[70] = locus YNL209W, strain ssb2, hits give low values
[71] = locus YNL248C, strain rpa49, hits give low values
[72] = locus YNL322C, strain KRE1 (second series), hits give low values
[73] = locus YNR049C, strain mso1, hits give low values
[74] = locus YOR001W, strain rrp6, hits give low values
[75] = locus YOR070C, strain gyp1, hits give low values
[76] = locus YOR080W, strain dia2, hits give low values
[77] = locus YOR083W, strain WHI5, hits give low values
[78] = locus YOR106W, strain vam3, hits give low values
[79] = locus YOR265W, strain rbl2, hits give low values
[80] = locus YOR270C, strain vph1, hits give low values
[81] = locus YOR290C, strain snf2, hits give low values
[82] = locus YPL051W, strain arl3, hits give low values
[83] = locus YPL078C, strain atp4, hits give low values
[84] = locus YPL106C, strain sse1, hits give low values
[85] = locus YPL240C, strain hsp82, hits give low values

Measured: normalized growth

O=c1cc(-c2ccc(O)c(O)c2)oc2ccccc12
inactive: [1] 0.999 | [2] 0.964 | [3] 0.986 | [4] 0.965 | [5] 0.933 | [6] 0.961 | [7] 0.97 | [8] 0.924 | [9] 0.977 | [10] 0.956 | [11] 0.969 | [12] 0.965 | [13] 0.996 | [14] 0.997 | [15] 0.998 | [16] 0.989 | [17] 0.994 | [19] 0.985 | [20] 0.971 | locus YDR195W, strain ref2 1.02 | [21] 0.971 | [22] 0.976 | [23] 0.995 | [24] 0.954 | [25] 0.946 | [26] 0.984 | [27] 0.989 | [28] 0.955 | [29] 0.991 | [30] 0.962 | [31] 0.926 | [32] 0.947 | [33] 0.98 | [34] 0.936 | [35] 0.991 | [36] 1.01 | [37] 0.963 | [38] 0.983 | [39] 0.966 | [40] 0.962 | [41] 0.983 | [42] 0.976 | [43] 0.991 | [44] 0.978 | [45] 0.996 | [46] 0.942 | [47] 0.932 | [48] 0.982 | [49] 0.974 | [50] 0.972 | [51] 1 | [52] 0.965 | [53] 0.987 | [54] 0.99 | [55] 0.943 | [56] 0.927 | [57] 0.967 | [58] 0.934 | [59] 0.943 | [60] 0.961 | [61] 0.927 | [62] 0.993 | [63] 0.981 | [64] 0.978 | [65] 0.991 | [66] 0.99 | [67] 0.982 | [68] 0.961 | [69] 0.965 | [70] 0.932 | [71] 0.986 | [72] 0.989 | [73] 0.992 | [74] 0.928 | [75] 0.956 | [76] 0.986 | [77] 0.959 | [79] 1.01 | [80] 0.83 | [81] 0.968 | [82] 0.926 | [83] 0.985 | [84] 0.938 | [85] 0.99
active: [18] 0.893 | [78] 0.867

COc1ccc2oc(-c3ccccc3OC)cc(=O)c2c1
inactive: locus YHR030C, strain SLT2, hits give low values 0.875 | locus YHR079C, strain IRE1, hits give low values 0.911 | locus YJL095W, strain BCK1, hits give low values 0.889 | locus YJR066W, strain TOR1, hits give low values 0.851 | locus YLR113W, strain HOG1, hits give low values 0.966 | locus YNL183C, strain NPR1, hits give low values 0.883 | locus YOR231W, strain MKK1, hits give low values 0.91 | locus YPL256C, strain CLN2, hits give low values 0.936

O=c1cc(-c2cccc(O)c2)oc2ccc(O)cc12
inactive: [1] 0.959 | [2] 0.946 | [3] 0.957 | [4] 0.952 | [5] 0.934 | [6] 0.947 | [7] 0.956 | [8] 0.939 | [9] 0.962 | [10] 0.933 | [11] 0.952 | [12] 0.949 | [13] 0.969 | [14] 0.962 | [15] 0.951 | [16] 0.971 | [17] 0.943 | [18] 0.946 | [20] 0.975 | locus YDR195W, strain ref2 1.06 | [21] 0.953 | [22] 0.924 | [23] 0.938 | [24] 0.873 | [25] 0.943 | [26] 0.964 | [27] 0.951 | [28] 0.936 | [29] 0.944 | [30] 0.956 | [31] 0.925 | [32] 0.962 | [33] 0.942 | [34] 0.941 | [35] 0.953 | [36] 0.91 | [37] 0.952 | [38] 0.953 | [39] 0.955 | [40] 0.885 | [41] 0.953 | [42] 0.942 | [43] 0.947 | [44] 0.903 | [45] 0.962 | [46] 0.947 | [47] 0.95 | [48] 0.936 | [49] 0.936 | [50] 0.948 | [51] 0.952 | [52] 0.945 | [53] 0.947 | [54] 0.951 | [55] 0.938 | [57] 0.939 | [59] 0.923 | [60] 0.983 | [61] 0.906 | [62] 0.933 | [63] 0.951 | [64] 0.952 | locus YMR058W, strain fet3, hits give low values 0.942 | [65] 0.959 | [66] 0.983 | [67] 0.944 | [68] 0.958 | [69] 0.958 | [70] 0.945 | [71] 0.931 | [72] 0.958 | [73] 0.942 | [74] 0.948 | [75] 0.964 | [76] 0.93 | [77] 0.928 | [78] 0.933 | [79] 0.958 | [80] 0.865 | [81] 0.893 | [82] 0.92 | [83] 0.956 | [85] 0.952
active: [19] 0.778 | [56] 0.894 | [58] 0.804 | [84] 0.827
